According to PubChem BioAssay AID1159580 (chemical genetic matrix, 2015):
Values joined by “and” are separate entries in the source; they are usually repeats but may differ in a detail not shown here. Equal values may be shown once. Screen size: about 5,500 compounds; about 2,000 (36%) were called active. Another 18% or so got no clear call; they are omitted. Rule as the data show it: active = normalized growth mostly below about 0.91 (no sharp cut-off); inconclusive = no clear call, values can overlap the other calls; inactive = mostly above about 0.92. This is one part of the list.

Assay: chemical genetic growth profiling, strain panel (AID 1159580);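 also: tested at 20 µM; growth read once vehicle control cultures reached saturation at 30 °C; 1 = growth at the plate median or of vehicle wells; lower values mean less growth of the strain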
Conditions: growth OD

Measured: normalized growth

C#CCN(C)Cc1ccccc1
inactive: S. cerevisiae deletion strains, locus YJR075W, strain HOC1, stronger effect = lower value 0.991 | S. cerevisiae deletion strains, locus YKL009W, strain mrt4, stronger effect = lower value 1.02 | S. cerevisiae deletion strains, locus YKL068W, stronger effect = lower value 1 | S. cerevisiae deletion strains, locus YKL085W, strain MDH1 (second series), stronger effect = lower value 1 | S. cerevisiae deletion strains, locus YKL085W, strain MDH1, stronger effect = lower value 1 | S. cerevisiae deletion strains, locus YKL160W, strain elf1, stronger effect = lower value 1.01 | S. cerevisiae deletion strains, locus YKL190W, strain CNB1, stronger effect = lower value 0.997 | S. cerevisiae deletion strains, locus YKR001C, strain vps1, stronger effect = lower value 1.02 | S. cerevisiae deletion strains, locus YKR026C, strain gcn3, stronger effect = lower value 1.02 | S. cerevisiae deletion strains, locus YKR091W, strain srl3, stronger effect = lower value 1.02 | S. cerevisiae deletion strains, locus YLL001W, strain dnm1, stronger effect = lower value 1.02 | S. cerevisiae deletion strains, locus YLL026W, stronger effect = lower value 1 | S. cerevisiae deletion strains, locus YLL041C, strain sdh2, stronger effect = lower value 0.968 | S. cerevisiae deletion strains, locus YLR027C, strain aat2, stronger effect = lower value 0.991 | S. cerevisiae deletion strains, locus YLR039C, strain RIC1, stronger effect = lower value 1.02 | S. cerevisiae deletion strains, locus YLR058C, strain SHM2, stronger effect = lower value 0.998 | S. cerevisiae deletion strains, locus YLR102C, strain apc9, stronger effect = lower value 1.01 | S. cerevisiae deletion strains, locus YLR113W, strain HOG1, stronger effect = lower value 1 | S. cerevisiae deletion strains, locus YLR221C, strain rsa3, stronger effect = lower value 1.01 | S. cerevisiae deletion strains, locus YLR258W, strain gsy2, stronger effect = lower value 1 | S. cerevisiae deletion strains, locus YLR262C, strain YPT6 (second series), stronger effect = lower value 1.05 | S. cerevisiae deletion strains, locus YLR262C, strain YPT6, stronger effect = lower value 0.997 | S. cerevisiae deletion strains, locus YLR268W, strain sec22, stronger effect = lower value 1.06 | S. cerevisiae deletion strains, locus YLR320W, strain mms22, stronger effect = lower value 0.99 | S. cerevisiae deletion strains, locus YLR330W, strain CHS5, stronger effect = lower value 1 | S. cerevisiae deletion strains, locus YLR342W, strain FKS1 (second series), stronger effect = lower value 1.02 | S. cerevisiae deletion strains, locus YLR342W, strain FKS1, stronger effect = lower value 1.03 | S. cerevisiae deletion strains, locus YLR357W, strain rsc2, stronger effect = lower value 1.05 | S. cerevisiae deletion strains, locus YLR370C, strain arc18, stronger effect = lower value 0.987 | S. cerevisiae deletion strains, locus YLR371W, strain rom2, stronger effect = lower value 1.02 | S. cerevisiae deletion strains, locus YLR384C, strain iki3, stronger effect = lower value 0.996 | S. cerevisiae deletion strains, locus YLR418C, strain cdc73, stronger effect = lower value 1.02 | S. cerevisiae deletion strains, locus YML016C, strain PPZ1, stronger effect = lower value 1 | S. cerevisiae deletion strains, locus YML032C, strain rad52, stronger effect = lower value 1.02 | S. cerevisiae deletion strains, locus YML120C, strain ndi1, stronger effect = lower value 0.999 | S. cerevisiae deletion strains, locus YML124C, strain tub3, stronger effect = lower value 1.01 | S. cerevisiae deletion strains, locus YMR058W, strain fet3, stronger effect = lower value 1.04 | S. cerevisiae deletion strains, locus YMR078C, strain ctf18, stronger effect = lower value 1.02 | S. cerevisiae deletion strains, locus YMR125W, strain sto1, stronger effect = lower value 1.03 | S. cerevisiae deletion strains, locus YMR129W, stronger effect = lower value 0.988 | S. cerevisiae deletion strains, locus YMR205C, strain PFK2, stronger effect = lower value 0.98 | S. cerevisiae deletion strains, locus YMR223W, strain ubp8, stronger effect = lower value 0.98 | S. cerevisiae deletion strains, locus YMR231W, strain pep5, stronger effect = lower value 1.02 | S. cerevisiae deletion strains, locus YMR263W, strain SAP30, stronger effect = lower value 0.995 | S. cerevisiae deletion strains, locus YMR307W, strain GAS1, stronger effect = lower value 0.994 and 0.99 | S. cerevisiae deletion strains, locus YNL067W, strain RPL9B, stronger effect = lower value 0.99 | S. cerevisiae deletion strains, locus YNL071W, strain lat1, stronger effect = lower value 1.02 | S. cerevisiae deletion strains, locus YNL128W, strain TEP1, stronger effect = lower value 1.01 and 0.994 | S. cerevisiae deletion strains, locus YNL153C, strain GIM3, stronger effect = lower value 1.15 | S. cerevisiae deletion strains, locus YNL175C, strain NOP13, stronger effect = lower value 1.01 | S. cerevisiae deletion strains, locus YNL183C, strain NPR1, stronger effect = lower value 0.944 | S. cerevisiae deletion strains, locus YNL197C, strain WHI3, stronger effect = lower value 1.01 | S. cerevisiae deletion strains, locus YNL209W, strain ssb2, stronger effect = lower value 1.02 | S. cerevisiae deletion strains, locus YNL224C, strain SQS1, stronger effect = lower value 1.04 | S. cerevisiae deletion strains, locus YNL233W, strain BNI4, stronger effect = lower value 0.996 | S. cerevisiae deletion strains, locus YNL248C, strain rpa49, stronger effect = lower value 1.03 | S. cerevisiae deletion strains, locus YNL250W, strain rad50, stronger effect = lower value 1.01 | S. cerevisiae deletion strains, locus YNL271C, strain bni1, stronger effect = lower value 1.02 | S. cerevisiae deletion strains, locus YNL298W, strain CLA4, stronger effect = lower value 1.03 | S. cerevisiae deletion strains, locus YNL307C, strain MCK1, stronger effect = lower value 1.03 | S. cerevisiae deletion strains, locus YNL322C, strain KRE1 (second series), stronger effect = lower value 1.03 | S. cerevisiae deletion strains, locus YNR049C, strain mso1, stronger effect = lower value 0.961 | S. cerevisiae deletion strains, locus YNR052C, strain pop2, stronger effect = lower value 1.03 | S. cerevisiae deletion strains, locus YOL006C, strain TOP1, stronger effect = lower value 1 | S. cerevisiae deletion strains, locus YOL012C, strain htz1 0.939 | S. cerevisiae deletion strains, locus YOL147C, strain pex11, stronger effect = lower value 1.02 | S. cerevisiae deletion strains, locus YOR001W, strain rrp6, stronger effect = lower value 1.01 | S. cerevisiae deletion strains, locus YOR061W, strain CKA2, stronger effect = lower value 1 | S. cerevisiae deletion strains, locus YOR069W, strain VPS5, stronger effect = lower value 1 | S. cerevisiae deletion strains, locus YOR070C, strain gyp1, stronger effect = lower value 1.01 | S. cerevisiae deletion strains, locus YOR080W, strain dia2, stronger effect = lower value 1.02 | S. cerevisiae deletion strains, locus YOR083W, strain WHI5 (second series), stronger effect = lower value 1.01 | S. cerevisiae deletion strains, locus YOR083W, strain WHI5, stronger effect = lower value 1 | S. cerevisiae deletion strains, locus YOR106W, strain vam3, stronger effect = lower value 0.996 | S. cerevisiae deletion strains, locus YOR136W, strain idh2, stronger effect = lower value 1.01 | S. cerevisiae deletion strains, locus YOR144C, strain elg1, stronger effect = lower value 1.01 | S. cerevisiae deletion strains, locus YOR184W, strain ser1, stronger effect = lower value 1.01 | S. cerevisiae deletion strains, locus YOR231W, strain MKK1, stronger effect = lower value 0.997 | S. cerevisiae deletion strains, locus YOR265W, strain rbl2, stronger effect = lower value 1.01 | S. cerevisiae deletion strains, locus YOR270C, strain vph1, stronger effect = lower value 1.06 | S. cerevisiae deletion strains, locus YOR290C, strain snf2, stronger effect = lower value 0.999 | S. cerevisiae deletion strains, locus YOR316C, strain cot1, stronger effect = lower value 1.02 | S. cerevisiae deletion strains, locus YPL051W, strain arl3, stronger effect = lower value 1.02 | S. cerevisiae deletion strains, locus YPL078C, strain atp4, stronger effect = lower value 1.05 | S. cerevisiae deletion strains, locus YPL106C, strain sse1, stronger effect = lower value 1.07 | S. cerevisiae deletion strains, locus YPL240C, strain hsp82, stronger effect = lower value 0.979 | S. cerevisiae deletion strains, locus YPL256C, strain CLN2, stronger effect = lower value 0.939 | S. cerevisiae deletion strains, locus YPR119W, strain clb2, stronger effect = lower value 1.02 | S. cerevisiae deletion strains, locus YPR141C, strain kar3, stronger effect = lower value 1 | S. cerevisiae deletion strains, locus YPR163C, strain tif3, stronger effect = lower value 1.02 | S. cerevisiae deletion strains, locus YPR167C, strain met16, stronger effect = lower value 1.02 | S. cerevisiae deletion strains, strain wtn01, stronger effect = lower value 1.02 | S. cerevisiae strains, strain wild type, stronger effect = lower value 0.998
